Compounds without any hit were thinned out: in the full panel of roughly 83,000, 20% have a hit.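 Compound tested at a single concentration for 48 hours in 96-well plates; a percent growth value below 10 was scored as active.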 Unmarked numbers belong to inactive results. Activity calls are given as the source filed them.

Holding throughout (assay): NCI-60 one-dose screen, 48 h (100 = growth as untreated, 0 = no growth, -100 = all killed)
Details in all cases: 10 µM unless noted

The subject of assay [1] is K-562 leukemia.
The subject of assay [2] is MALME-3M melanoma.
Assay [3] relates to SF-268 CNS.
For assay [4], the system named is UACC-257 melanoma.
Assay [5] concerns M14 melanoma.
Assay [6] has as its system HCT-15 colon.
Assay [7] relates to SNB-75 CNS.
In assay [8] the test system is SNB-19 CNS.
Assay [9] deals with PC-3 prostate.
The test system of assay [10] is UACC-62 melanoma.
Assay [11] concerns LOX IMVI melanoma.
Assay [12] concerns SK-MEL-28 melanoma.
The subject of assay [13] is DU-145 prostate.
Assay [14] deals with MDA-MB-231 breast.
Assay [15] relates to RXF 393 renal.
For assay [16], the system named is SF-295 CNS.
The test system of assay [17] is SF-539 CNS.
In assay [18] the test system is HT29 colon.
In assay [19] the test system is SK-MEL-5 melanoma.

For `Cc1cc(N=C(N)c2ccccc2)ccc1OCCCCCCCCn1ccnc1`, the growth in assay [1] is 12.4%; in assay [2], -77.2% (active); in assay [3], -12.2% (active); in assay [4], -2.36% (active); in assay [5], -17.5% (active); in [6], 7% (active). Moreover, the growth in assay [7] was 12.5%; in [8], 19.3%; in assay [9] it was 27.8%; in assay [10], -3.8% (active); in [11], -80.7% (active); in assay [12], -68.5% (active).
Turning to `Cc1ccc2nc(COc3ccc(C(=O)NNC(=O)Nc4ccc(Cl)c(C(F)(F)F)c4)cc3)[nH]c2c1`, the growth in assay [13] was 59.3%; in assay [1] it was 20.8%; in [2], -48.5% (active); in assay [14], 3.89% (active); in assay [15], 50.2%; in assay [3], 40.1%. The growth in assay [16] is 63%; in assay [17], -10.6% (active); in [4], -17.4% (active); in assay [5], 27.7%; in assay [6], 97.2%; in assay [18], 75.9%. Besides, the growth in [7] is 94.1%; in assay [8], 24.9%; in assay [9] it was 18.1%; in [19] it was 35.3%; in assay [10], 40.1%; in [11] it was 69.1%. For the same compound, the growth in [12] is -35.4% (active).
As for `COc1ccc(/C=C/c2nc3ccccc3n3c(-c4cccc([N+](=O)[O-])c4)nnc23)cc1`, the growth in [13] was -18% (active); in [1], 5.5% (active); in [2], -69.7% (active); in [14], 1.23% (active); in [15], -85.2% (active); in assay [3] it was -16.4% (active). For the same compound, the growth in [16] was 12.4%; in [17], -86.5% (active); in [4], -48.9% (active); in [5] it was -77.4% (active); in [6], -80.7% (active); in assay [18], -59.5% (active). Further, the growth in assay [7] is -2.16% (active); in [8], 15%; in [9], 5.23% (active); in [19], -95.4% (active); in assay [10] it was -83.1% (active); in [11] it was -77.3% (active). For the same compound, the growth in assay [12] is -47.1% (active).
Consider `COc1ccc(C(=O)c2cc(C(C)=O)c3c(C)cc(C)cn23)cc1`, for which the growth was 66.9% in assay [13]; 86.4% in assay [1]; 72.1% in assay [2]; 75.3% in assay [14]; 8.06% (active) in assay [15]; 23.5% in assay [3]. Also, the growth in assay [16] was 31%; in assay [17], 23.8%; in assay [4] it was 79.2%; in assay [5], 84.9%; in assay [6] it was 65.9%; in assay [18], 72.5%. Moreover, the growth in assay [7] is 2.27% (active); in assay [8], 24.8%; in [9], 82.9%; in assay [19], 33.6%; in [10], 63.4%; in assay [11], 54.9%. Besides, the growth in assay [12] is 72.9%.
In the case of `Cc1ccc(-c2cc(C(=O)N=Nc3c(O)[nH]c4ccc(F)cc34)c3ccccc3n2)cc1`, the growth in [13] was 51.1%; in assay [1], 60.8%; in assay [2], 48.4%; in assay [14], 11%; in [15], 109%; in assay [3] it was 65.3%. In addition, the growth was 98.7% in assay [16]; -39.7% (active) in assay [17]; 69% in assay [4]; 79.6% in assay [5]; 7.85% (active) in assay [6]; 36.3% in assay [18]. Besides, the growth is 56.7% in assay [7]; 41.9% in [8]; 77.6% in [9]; 59.2% in assay [19]; 59.9% in [10]; 1.93% (active) in assay [11]. In [12], the growth is 14.5%.
In the case of `COc1ccc(N=Nc2c(N)nn3c(-c4cc5cc(Br)ccc5oc4=O)ccnc23)cc1`, the growth is 37.3% in assay [13]; 48.4% in assay [1]; 46.4% in assay [2]; -27.3% (active) in [14]; -41.8% (active) in assay [15]; 23.2% in assay [3]. The growth was -33.6% (active) in [16]; 15.6% in assay [17]; 78.1% in assay [4]; 52.5% in assay [5]; 29.9% in [6]; 32.9% in assay [18]. The growth was -14.8% (active) in assay [7]; 2.33% (active) in assay [8]; 44.9% in [9]; -14.2% (active) in assay [19]; 30.7% in assay [10]; 26.4% in assay [11]. The growth in assay [12] was 28.8%.
For the compound `O=C(NC(=S)N1CCN(c2ncnc3c2cnn3-c2ccccc2)CC1)c1ccc(F)cc1`, the growth was 86.4% in [13]; 51.3% in assay [1]; 78.1% in assay [2]; 84.2% in assay [14]; 77% in assay [15]; 80.2% in [3]. In addition, the growth in assay [16] was 69.3%; in assay [17], 73.8%; in assay [4], 89%; in assay [5], 86.8%; in assay [6], 49.9%; in assay [18] it was 78%. In addition, the growth in [7] is 53.7%; in assay [8] it was 84.9%; in assay [9], 71.9%; in assay [19] it was 56%; in [10], 74.2%; in [11], 63.4%. The growth in assay [12] is 85.6%.
As for `NC(=Nc1ccc(OCCCCCCCCn2cnnn2)cc1)c1ccccc1`, the growth is 15.4% in assay [1]; 46.3% in assay [2]; 11.8% in assay [14]; 38.8% in assay [3]; 49.7% in [4]; 18.1% in assay [5]. In addition, the growth is 14.6% in assay [6]; 45.4% in assay [7]; 20.8% in [8]; 36.2% in assay [9]; 28.3% in assay [10]; 23% in assay [11]. For the same compound, in assay [12], the growth is 65.1%.
In the case of `Cc1ccc(C2CC(c3ccc(S(=O)(=O)NCCNc4nc(N(C)C)nc(N5CCOCC5)n4)cc3)=Nc3c(N)nc(N)nc3N2)cc1` (centres undefined), the growth in assay [13] was 66%; in [1] it was 22.8%; in [2], 57.3%; in [14], 31%; in assay [15], 10.6%; in assay [3] it was 45.2%. For the same compound, the growth in assay [16] was 32.7%; in assay [17], 43.8%; in [4] it was 72.6%; in assay [5], 44.7%; in assay [6] it was 44.5%; in assay [18] it was 17.9%. Moreover, the growth in assay [7] is 59.5%; in assay [8] it was 57.3%; in assay [9] it was 27.9%; in [19], 34.5%; in assay [10] it was 71.1%; in [11], 17.7%. Also, the growth in assay [12] is 71.1%.
In the case of `Cc1ccc2c(c1)/C(=C/C(=O)c1cc3ccccc3oc1=O)C(=O)N2`, the growth in assay [13] is 83.9%; in [1], 6.62% (active); in [2] it was -27.8% (active); in [14], 65.1%; in [15], -41.2% (active); in assay [3] it was 84.4%. In addition, the growth was 104% in assay [16]; 61.1% in assay [17]; 73.3% in assay [4]; 37% in assay [5]; -20.4% (active) in assay [6]; 59.9% in [18]. The growth is 88.7% in [7]; 87.8% in assay [8]; 73.5% in [9]; 94.2% in assay [19]; 49.7% in assay [10]; 27.4% in assay [11]. Besides, the growth in assay [12] is 55.7%.
Take `O=C(Nc1ccc(-c2ccc3c(c2)NC(=O)/C3=C\c2ccc[nH]2)cc1)Nc1ccc(Cl)c(Cl)c1`: the growth in assay [13] is 54.3%; in [1] it was 39%; in [2], 68.7%; in assay [14] it was 71.5%; in assay [15], -1.35% (active); in [3], 48.9%. Further, the growth in assay [16] is 23.3%; in assay [17], -48.9% (active); in assay [4], 76%; in assay [5], 59.3%; in assay [6] it was 41.4%; in assay [18], 10.7%. Further, the growth was 52.1% in assay [7]; 67.5% in [8]; 64.7% in assay [9]; 74.7% in [19]; 42.4% in assay [10]; 26.2% in [11]. Besides, the growth in assay [12] is 64.2%.
With `N/C(=N\c1nc2ccc([N+](=O)[O-])cc2s1)NC(=O)Nc1ccccc1Cl`, the growth in assay [13] is 45.5%; in assay [1] it was 13%; in assay [2], -17.1% (active); in assay [14], 15%; in assay [15], 25%; in [3] it was 56.1%. Besides, the growth in assay [16] is 58.5%; in assay [17], 11.1%; in assay [4], 89.6%; in assay [5] it was 62.8%; in assay [6] it was 28.3%; in assay [18] it was 62.1%. For the same compound, the growth in assay [7] was 24.4%; in assay [8] it was 49.7%; in assay [9] it was 69%; in assay [19], 44.7%; in [10], 54.8%; in assay [11] it was 29.6%. For the same compound, the growth in assay [12] was 60.5%.
On to `COc1ccc(/C=C/c2nc3ccccc3c(=O)n2CC(=O)Nc2ccccc2)cc1`, for which the growth in assay [13] is 78%; in assay [1], 84.5%; in [2] it was 61.1%; in [14] it was -19.5% (active); in [15] it was -54.7% (active); in [3], 54.5%. In addition, the growth in [16] is 12.5%; in assay [17], 32.4%; in [4], 93.5%; in [5], 46.4%; in [6], 79.9%; in [18], 83.3%. For the same compound, the growth is -35% (active) in assay [7]; 29.1% in assay [8]; 84.7% in assay [9]; 71.6% in [19]; 78.6% in [10]; 26.9% in [11]. In addition, the growth in [12] was 79.1%.

The values are drawn from PubChem BioAssay (NCI).
